Data reported in PubChem BioAssay AID1347073 (National Center for Advancing Translational Sciences (NCATS), 2019).
About 200 (0.44%) of roughly 45,000 compounds were called active. Roughly 7% stayed inconclusive and do not appear here. What follows is part of a selection rich in actives, with near analogues and random picks from the rest. A number with no mark means an inactive call. Calls come from the whole dose curve; as a rule, active = well fitted activation curve with a large enough effect; inconclusive = small, poorly fitted or top-dose-only effect; inactive = no such curve, though single readings can be large or run the other way.

Experiment: qHTS of TDP-43 Inhibitors: NCGC Sytravon Library Screen; note: nearly all actives have a fitted effect of over 55% in size; for growth rescue (activation): 0% is about no effect
Settings: yeast TDP-43 toxicity rescue, BacTiter-Glo growth, 24 h; series mostly up to 46.1 µM; growth rescue (activation): at the top concentration
Description: The goal of this project is to identify new chemical probes capable of reversing the toxicity associated with TDP-43 which is associated with frontotemporal lobar degeneration and amyotrophic lateral sclerosis. These compounds will provide a complementary approach to deciphering the tangled mechanisms of toxicity and protection that we have uncovered through genome-wide genetic screens and are beginning to uncover in a large-scale proteomics analysis with mass spectroscopy. To this end, a miniaturized assay was developed to be screened against the Molecular Libraries Small Molecule Repository (MLSMR) to discover TDP-43 inhibitors. Please note that in the set-up this yeast-based assay compounds that inhibit as TDP-43, have a read-out as activators. NIH Chemical Genomics Center [NCGC] NIH Molecular Libraries Probe Centers Network [MLPCN] Assay Submitter (PI): Susan Lindquist, Whitehead Institute/MIT MLPCN Grant: R21 NS060957
Dispense 2.5 microL yeast galactose medium per 1536-well plate, pin compound, dispense 2.5 microL TDP-43 expressing yeast in galactose medium at OD600=0.02 (pregrown in raffinose medium to mid-log phase) per well, incubate for 24 hr at 30 deg C, and cell growth will be measured using 5 microL of Bactiter/Glo reagent to entire plate and read using Luminescence Protocol in ViewLux.
Potency is the fitted concentration of half-maximal effect.

SMILES	growth rescue (activation) [%]	Potency
NS(=O)(=O)c1cccc(NC(=O)CN2CCCc3ccccc32)c1	12.9	
N/C(=N/O)c1cccn1Cc1ccccc1[N+](=O)[O-]	4.53	
CCCn1c(=N)n(CC(O)COc2ccccc2OC)c2ccccc21 (stereo unspecified)	4.92	
Cc1cc(C)nc(N/N=C/c2c(C)oc3ccccc23)n1	13.5	
CCOC(=O)c1oc2c(CN3CCN(CCO)CC3)c(O)c(CC)cc2c(=O)c1-c1nc2ccccc2s1	-2.19	
CSc1ccc(C(=O)C2CCCN(C(=O)c3ccc(C)nc3)C2)cc1 (stereo unspecified)	7.96	
COc1ccc(NC(=O)C2(C)Cc3c(-c4cccc(NC(C)=O)c4)ccnc3O2)cc1 (stereo unspecified)	-1.39	
Cc1ccc(OCC(=O)NCCCNC(=O)c2ccco2)cc1C	9.61	
COc1ccc(-c2nn(C)c(=O)c3ccccc23)cc1CNC(=O)C1CCCCC1	10.4	
Cc1ccc(NC(=O)CSc2nnc(CNC(=O)c3ccccc3F)o2)cc1	-1.92	
Cn1c(NCc2cccnc2)nc2cc(-c3ccc(F)cc3)sc2c1=O	0.425	
CN(CCc1ccccn1)C(=O)CCC1CCCN(Cc2ccccc2OC(F)F)C1 (stereo unspecified)	1.51	
CC(=O)Nc1ccc(NC(=S)NC(=O)c2ccc([N+](=O)[O-])c(C)c2)cc1	12.6	
O=C(CCn1nnc2ccccc2c1=O)N[C@@H](Cc1c[nH]c2ccccc12)C(=O)O	-8.31	
N#Cc1ccccc1NC(=O)c1ccc2c(c1)OCO2	15.1	
O=C(N/N=C/c1ccc([N+](=O)[O-])cc1)C(=O)N1CCCC1	10.7	
CC(C)(C)c1ccc(CN2C(=O)c3ccccc3S2(=O)=O)cc1	-10.6	
O=C(CN1CCC(O)(c2cccc(C(F)(F)F)c2)CC1)NCCc1ccccc1	-14.5	
OC(c1ccc(F)cc1)c1ncc(-c2cccc(C(F)(F)F)c2)[nH]1 (stereo unspecified)	14.7	
Cc1noc(/C=C/c2ccco2)c1S(=O)(=O)N1CCC(C(=O)Nc2ccc(Cl)cn2)CC1	3.65	
Cc1ccc(C(=O)NC2CCN(C(=O)Nc3ccc(F)cc3)CC2)cc1	5.39	

SMILES	growth rescue (activation) [%]	Potency
Cc1cc(C)cc(NC(=O)CSc2ccccc2)c1	13.4	
O=C(NC1CCCC1)C(c1c(F)cccc1Cl)N(C(=O)c1csnn1)C1CC1 (stereo unspecified)	13.1	
Cc1noc(C)c1-c1ccc(C(=O)NCc2ccncc2)c2occc12	-0.761	
CC(C(=O)O)n1cnc2sc3c(c2c1=O)CCCC3 (stereo unspecified)	3.86	
CCc1ccc(OC2(C)CCN(CCOc3ccc(C)cc3)C2)cc1 (stereo unspecified)	16.9	
Cc1ccc(C)c(S(=O)(=O)N2CCN(CC(=O)Nc3ccc([N+](=O)[O-])cc3)CC2)c1	21.5	
COCCNC(=O)C1(C)CCCN(Cc2cccc(F)c2)C1 (stereo unspecified)	-16.4	
CC1CN(c2nc(-c3ccccc3)nnc2-c2ccccc2)CC(C)O1 (stereo unspecified)		12.6 µM (active)
O=C(O)CC1(CC(=O)Nc2cccc(C(F)(F)F)c2)CCCC1	19.5	
CCCCN(CC)CCCNC(=O)c1ccc(CSc2nc3ccncc3[nH]2)cc1	9.62	
CC(C)(C)NC(=O)C(=O)NN=C1CCCCCCC1	5	
O=[N+]([O-])c1ccc(N2CCN(c3ccc(O)cc3)CC2)c(Cl)c1		12.6 µM (active)
CCc1ccc(N2CC(C(=O)Nc3ccc(S(=O)(=O)Nc4nccs4)cc3)CC2=O)cc1 (stereo unspecified)	3.52	
COc1ccc(N2CCN(C(=O)C3CCN(C(=O)c4ccccc4Cl)CC3)CC2)cc1	9.74	
O=C1NC(c2ccc(-c3ccccc3[N+](=O)[O-])o2)C(C(=O)c2ccc(Cl)cc2)C(O)(C(F)(F)F)N1 (stereo unspecified)	7.15	
COc1cc(C(=O)OCc2cc(=O)n3ccsc3n2)ccc1OC(C)C	16.8	
CCN(CC(=O)Nc1ccccc1C(=O)NC1CC1)Cc1cccs1	14.9	
O=C(NCCc1ccc(F)cc1)c1n[nH]c2ccccc12	28.9	
O=C(C1CCN(S(=O)(=O)c2ccc(Br)s2)CC1)N1CCN(C2CCCCC2)CC1	9.07	
O=C(Nc1ccc(F)cc1)N1CCN(c2ccc(F)cc2)CC1	-2.13	
